# Data reported in PubChem BioAssay AID2315 (National Center for Advancing Translational Sciences (NCATS), 2010).
# Hit rate of the full screen: of about 290,000 compounds, about 27,000 (9.3%) were called active. Rule as the data show it: active = inhibition mostly above about 28% (no sharp cut-off); inactive = mostly below about 43%. Many of the other results were omitted from the sample, so actives are more common in it than they were.
# Test: A qHTS for Small Molecule Inhibitors of Shiga Toxin; also: 0% is about no effect
# Conditions: Vero cells, Shiga toxin protein synthesis inhibition reporter; at 38.7 µM, active compounds read high
row,Structure (SMILES),inhibition
1,O=C(COC(=O)c1ccc(N2CCCC2=O)cc1)c1ccc(OC(F)F)cc1,-2.32% (inactive)
2,CCCCC1(C(=O)OCC)NC(c2ccc(O)cc2)C2C(=O)N(c3ccccc3)C(=O)C21 (centres undefined),-10.2% (inactive)
3,COc1ccc(C(=O)Nc2ccccc2C(=O)NCc2ccco2)cc1,55.1% (active)
4,CCCc1nnc(NC(=O)CCC(=O)NC2CC2)s1,-4.93% (inactive)
5,COc1cc(/C=C2\C(=N)N3N=C(CC(=O)N4CCOCC4)SC3=NC2=O)cc(OC)c1OC,-7.7% (inactive)
6,CCC(C)(C)C1CCC(=NNC(=O)c2ccc(Br)o2)CC1 (centres undefined),123% (active)
7,CCOc1cc(CN2CCN(C(=O)CC(C)C)CC2)ccc1OC,21.9% (inactive)
8,O=C(NCc1ccco1)/C(=C/c1cccc([N+](=O)[O-])c1)NC(=O)c1ccco1,-2.89% (inactive)
9,O=C(O)c1ccccc1NC(=O)c1ccccc1-c1ccccc1C(=O)O,-1.49% (inactive)
10,CCC(=O)Nc1nc(C)c(C(=O)Nc2cccc(Cl)c2)s1,12.8% (inactive)
11,O=C(CSc1ccccc1)Nc1ccc(NC(=O)c2ccco2)cc1,38.7% (inactive)
12,COc1cc(/C=C/C(=O)N2CCc3ccccc3C2)cc(OC)c1OC,-4.9% (inactive)
13,S=C(c1ccc(-c2ccccc2)o1)N1CCCCC1,98.2% (active)
14,CC(=O)c1cc(CN2CCC(C(=O)Nc3cccc(-c4cscn4)c3)CC2)cs1,12.4% (inactive)
15,Oc1ccc(Br)cc1/C=N/Nc1ccccn1,66.3% (active)
16,C[C@H]1CCC[C@@]2(C)CCCC[C@]12O,12.1% (inactive)
17,N#Cc1c(NC(=O)C2CCCO2)sc2c1CCCCC2 (centres undefined),82.7% (active)
18,COc1ccc(C[C@H](C(=O)O)N2C(=O)c3ccc(C(=O)O)cc3C2=O)cc1,2.25% (inactive)
19,CCOC(=O)c1sc(NC(=O)c2sc(C)nc2C)nc1C,30.3% (inactive)
20,Cc1ccc(C(CNC(=O)Nc2cccc(C)c2)N2CCN(C)CC2)cc1 (centres undefined),1.35% (inactive)
21,O=C(C1CCN(Cc2ccc(Cl)cc2)CC1)N1CCN(Cc2ccc3c(c2)OCO3)CC1,-7.69% (inactive)
22,Cc1ccccc1NC(=O)CSc1ccc2nnc(-c3ccccn3)n2n1,15.7% (inactive)
23,Cc1cccc(Nc2nc(-c3ccccc3)cs2)n1,150% (active)
24,CC(C)N(Cc1nc(-c2ccc3c(c2)OCO3)no1)CC1CCC(=O)N1 (centres undefined),-4.06% (inactive)
25,COc1ccc2cc(S(=O)(=O)Nc3ccccn3)ccc2c1,-1.18% (inactive)

row,Structure (SMILES),inhibition
1,Cc1cc(S(=O)(=O)Nc2ccc(C(=O)NCC(c3ccco3)N3CCCC3)cc2)ccc1F (centres undefined),-11.6% (inactive)
2,Cc1noc(NS(=O)(=O)c2ccc(NC(=O)C34CCC(CC3)C4)cc2)c1C,0.59% (inactive)
3,Cc1nn(Cc2ccccc2)c(Cl)c1C(=O)OC1CCOC1=O (centres undefined),-17.1% (inactive)
4,Cn1c(=NC(=O)CSCC(=O)N2CCCCC2)sc2ccccc21,20.2% (inactive)
5,Nc1nc(SCc2cccc(Br)c2)n[nH]1,14.2% (inactive)
6,COc1ccc(OC)c(-c2csc(-c3cccs3)n2)c1,45.3% (active)
7,C1=C(CCNc2ncnc3c2cnn3-c2ccccc2)CCCC1,190% (active)
8,CC(=O)Nc1cccc(Nc2nc(-c3cccs3)nc3ccccc23)c1,27.4% (inactive)
9,Cc1ccc(O)c(NC(=O)COc2cc(C)ccc2C)c1,-27.8% (inactive)
10,C=CCN(CC=C)C(=O)COC(=O)c1n[nH]c2ccccc12,10.1% (inactive)
11,Clc1ccc(C[n+]2cc(-c3ccccc3)n3c2CCC3)cc1,12.3% (inactive)
12,CCOc1ccc(C(=O)Nc2ccncc2)cc1,77.7% (inactive)
13,COc1cc(C(=O)NCCOC(=O)c2cccc(N(C)C)c2)cc(OC)c1OC,-2.34% (inactive)
14,CC(C)CNC(=O)c1cc(-c2ccc(Br)cc2)on1,52.5% (active)
15,O=S(=O)(c1cccc(Cn2nnc(-c3ccc(F)cc3)n2)c1)N1CCOCC1,-6.53% (inactive)
16,COc1cccc(-n2c(=S)sc3c(=O)n(-c4ccccc4C)c(SCC(=O)O)nc32)c1,20.4% (inactive)
17,Cc1ccnc(N2CCCC(C(=O)NC3CC3)C2)n1 (centres undefined),-10.6% (inactive)
18,CCOc1ccc(OCC)c(NC(=O)CCS(=O)(=O)c2ccc(C)cc2)c1,-3.57% (inactive)
19,O=C(N/N=C/c1c(O)n(C2CC2)c(=S)[nH]c1=O)c1ccccc1,84.6% (active)
20,NC(=O)Nc1ccccc1C(=O)NCCc1ccccc1,83.7% (active)
21,COc1ccc(-c2noc(CNC(=O)C(C)Oc3ccccc3)n2)cc1 (centres undefined),11.6% (inactive)
22,COCCCNC(=O)/C(C#N)=C/c1c(N2CCCCCC2)nc2ccccn2c1=O,-3.53% (inactive)
23,CCN(CC)S(=O)(=O)c1ccc(N2CC(C(=O)NCc3cccnc3)CC2=O)cc1 (centres undefined),-5.91% (inactive)
24,CC1CCN(c2oc(-c3ccccc3F)nc2C#N)CC1,69.1% (active)
25,COc1cccc(-c2nc3ccc(N4CCN(C)CC4)cc3[nH]2)c1,-25.4% (inactive)

row,Structure (SMILES),inhibition
1,CCOc1cc(/C=N/NC(=O)CN2CCCCC2)ccc1O,-8.43% (inactive)
2,O=C(CCS(=O)(=O)c1ccc(Br)cc1)NCCc1ccc(Cl)cc1,-14.4% (inactive)
3,CCOc1c(OC)cccc1C(=O)NCC1(c2ccccc2)CCCC1,-6.29% (inactive)
4,Cc1ccc(Cn2cc(C(=O)NN)c(=O)c3ccc(F)cc32)cc1,-5.32% (inactive)
5,CC(C)c1ccc(Cc2nnc(NCCCO)[nH]c2=O)cc1,-6.37% (inactive)
6,Cc1ccc(C(C(=O)NCC2CCCO2)N(C(=O)c2snc(C(N)=O)c2N)c2ccc(C(C)C)cc2)o1 (centres undefined),3.97% (inactive)
7,COCCCn1c(CCC(=O)O)ccc1-c1ccc(F)cc1,13% (inactive)
8,COc1ccc(C(=S)Nc2ccccc2)cc1,62.5% (active)
9,CCC(C)NCC(=O)Nc1ccc([N+](=O)[O-])cc1C(=O)Nc1ccccc1F (centres undefined),13% (inactive)
10,COC(=O)c1cccc(N(CC(=O)NCC2CCCO2)C(=O)CCC(=O)Nc2cc(C)on2)c1 (centres undefined),-11.3% (inactive)
11,CC(C)c1cc(C(=O)N/N=C/c2ccoc2)c(O)c(C(C)C)c1,4.23% (inactive)
12,CC(C)Cc1cc(C(=O)Nc2cc(Br)ccc2O)no1,85.5% (active)
13,C/C(=N\NS(=O)(=O)c1ccc(Cl)cc1)c1ccc(NC(=O)c2ccco2)cc1,34% (active)
14,CN1CCC(CN)(N2CCN(c3ccccc3)CC2)CC1,-6.52% (inactive)
15,NC(=O)Cn1cc(/C=N\NS(=O)(=O)c2ccccc2)c2ccccc21,-5.18% (inactive)
16,CCn1cc(S(=O)(=O)c2cccc(C)c2)c(=O)c2cc(F)c(N3CCN(C)CC3)cc21,4.57% (inactive)
17,COc1cc2c(cc1/C=C1/NC(=O)N(c3ccccc3)C1=O)OCO2,24.2% (inactive)
18,COC(=O)c1cccc(N(C(=O)CNC(=O)c2cccs2)C(C(=O)NCC2CCCO2)c2ccc(OC)c(OC)c2)c1 (centres undefined),22.3% (inactive)
19,COC(=O)[C@@H](NC(=O)Nc1cc(Cl)ccc1C)C(C)C,8.66% (inactive)
20,Cc1cc(=O)n2nc(N3CCCC(C(=O)NCc4cccc(Cl)c4)C3)sc2n1 (centres undefined),10.1% (inactive)
21,CCCCc1cc(=O)oc2c(C)c(OCC(=O)N3CCC(C(N)=O)CC3)ccc12,6.85% (inactive)
22,CC(C)(C)c1ccc(OC2=CS(=O)(=O)c3ccccc32)cc1,135% (active)
23,COc1ccccc1CCNC(=O)c1c(C)nn(CC(C)C)c1Cl,62.8% (active)
24,CC(C)NS(=O)(=O)c1ccc(NC(=O)c2cccnc2)cc1,-10.5% (inactive)
25,Cc1ccc(C)c(NC(=O)c2ccc3nccnc3c2)c1,19.7% (inactive)

row,Structure (SMILES),inhibition
1,COc1cc(N2CCCC2)c(OC)cc1/C=C(/C#N)c1cccc(Br)c1,-23.2% (inactive)
2,Cc1c(CCC(=O)O)c(=O)oc2cc3occ(-c4ccccc4)c3cc12,-11.6% (inactive)
3,Cc1occc1C(=O)Nc1cccc(Cn2cccn2)c1,39.7% (inactive)
4,O=C(CCc1ccccc1)Nc1ccnn1C1CCN(Cc2ccc(OCCO)cc2)CC1,27.8% (inactive)
5,COc1ccc(NC(=O)C(C)SCc2ccccc2)cc1 (centres undefined),40.5% (inactive)
6,Cc1ccc(OCC(=O)Nc2ccc(NC(=O)c3cccs3)cc2)c(C)c1,25.9% (inactive)
7,CN(C)c1ccc(/C=N/NC(=O)c2ccc(Cn3cc(Br)cn3)o2)cc1,73.5% (active)
8,CCOc1ccccc1NC(=O)CCc1nnc2ccc(NCc3ccco3)nn12,-9.81% (inactive)
9,CC(NC(=O)COc1ccc(-c2ccccc2)cc1)C1CCCO1 (centres undefined),12% (inactive)
10,Cc1cccc(C(=O)N2CCC(c3nc4ccccc4s3)CC2)c1,-12.1% (inactive)
11,COc1cccc(Nc2ncccc2C(=O)O)c1,96.7% (active)
12,Cc1cc(NC(=O)c2cnn3cccnc23)n(-c2ccccc2)n1,-5.01% (inactive)
13,COCCOC(=O)C1=C(C)NC(=O)NC1c1cc2c(cc1Br)OCO2 (centres undefined),13.8% (inactive)
14,COC(=O)c1ccc(N2CCOCC2)c(NC(=O)c2ccc(Br)o2)c1,31.4% (inactive)
15,Cc1cc(S(=O)(=O)NCC(C)C)ccc1OCC(=O)NC1CC1,-1.92% (inactive)
16,O=S(=O)(N/N=C\c1cccn1-c1ccccc1)c1ccc2ccccc2c1,-11.6% (inactive)
17,Cc1ccccc1CSCCNC(=O)c1ccc(N(C)S(=O)(=O)c2ccccc2)cc1,-13.5% (inactive)
18,COCCCn1c(SCC(=O)NC2CCCC2)nnc1-c1ccccc1,-6.72% (inactive)
19,CN(c1ccccc1)S(=O)(=O)c1cccc(NC(=O)Cc2c(F)cccc2Cl)c1,-0.293% (inactive)
20,CSc1ccc(/C=N/NC(=O)c2cccc(Cl)c2)cc1,4.92% (active)
21,CNC(=O)c1sc(NCc2ccccc2OC)nc1C,4.08% (inactive)
22,Cc1cc(C)nc(N2CCC(C(=O)Nc3ccc4c(c3)OCCO4)CC2)n1,51.5% (inactive)
23,Cc1cccc(NC(=O)c2nc[nH]c2C(=O)NCC(=O)OCc2ccccc2)c1,-6.49% (inactive)
24,CCc1c(C)sc(NC(=O)c2cccs2)c1C(N)=O,107% (active)
